Drawing on PubChem BioAssay (NCI), this text covers growth inhibition for nine compounds.

Each structure is given as a SMILES string. This is part of a sample that, as a whole, favours compounds with a hit. Of some 79,000 tested, about 15% had one in any assay. A number with no mark means an inactive call. Calls of active or inactive are those of the source. Cut-off read from the data, not from the text of the source: active = growth inhibition above about 70%; inactive = the rest.

The nature of assay [1]: NCI Yeast Anticancer Drug Screen. Data for the rad50 strain (AID 155).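 Note: 0% = growth of vehicle-only cultures of the same strain.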 Particulars: S. cerevisiae rad50 strain growth inhibition, stronger effect = higher value. Put shortly:
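Readout: growth inhibition relative to vehicle-treated cultures. Compound exposure was carried out in a genetically defined yeast strain deficient in DNA damage repair.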

Assay [2] can be described thus: NCI Yeast Anticancer Drug Screen. Data for the mec2-1 strain (AID 157). Particulars: S. cerevisiae mec2-1 strain, stronger effect = higher value. Put shortly: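 Readout is yeast growth inhibition, normalised to vehicle-treated controls, in the mec2-1 strain exposed to compound.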
A short description of assay [3]: NCI Yeast Anticancer Drug Screen. Data for the sgs1 mgt1 strain (AID 161).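 Note: 0% = growth of cultures given vehicle only.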 Particulars: S. cerevisiae sgs1 mgt1 strain, stronger effect = higher value. The procedure, abridged: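 Yeast cells carrying a defined DNA-repair defect were exposed to test compounds. Growth inhibition was measured relative to vehicle-treated controls.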
The nature of assay [4]: NCI Yeast Anticancer Drug Screen. Data for the cln2 rad14 strain (AID 165).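 Note: 0% = growth equal to vehicle treated cultures.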 The following applies: S. cerevisiae cln2 rad14 strain, stronger effect = higher value. Put shortly: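 Relative to vehicle controls, growth inhibition of compound-treated cln2 rad14 yeast was recorded.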
Assay [5] in a line: NCI Yeast Anticancer Drug Screen. Data for the bub3 strain (AID 167). The following applies: S. cerevisiae bub3 mutant strain, stronger effect = higher value. The procedure, abridged:
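Readout: yeast growth inhibition, expressed relative to vehicle-only wells. The test organism is a mutant strain from a panel with lesions in DNA repair or checkpoint genes.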

A short description of assay [6]: NCI Yeast Anticancer Drug Screen. Data for the mlh1 rad18 strain (AID 175). The following applies: S. cerevisiae mlh1 rad18 strain growth inhibition, stronger effect = higher value. The procedure, abridged:
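Test agents were incubated with a yeast strain of defined genotype (DNA damage repair defect). Inhibition of growth was derived by comparison with vehicle-exposed cultures.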

The mark [7] stands for this setting: at 5.0 µM (retest, dose inferred, filed as 0.5).
Setting [8] is: at 50.0 µM (retest, dose inferred, filed as 5.0).

With `COc1ccc(C2C3C(=O)OCCOC(=O)C3C2c2ccc(OC)c(OC)c2)cc1OC` (configuration not stated), the growth inhibition is 1% in assay [1] (setting [7]); 49% in assay [1] (setting [8]); 12.5% in assay [1] (at 50.0 µM); 13% in assay [2] (setting [7]); 51% in assay [2] (setting [8]); 17.2% in assay [2] (at 50.0 µM). The growth inhibition is 4% in assay [3] (setting [7]); 49% in assay [3] (setting [8]); 14.2% in assay [3] (at 50.0 µM); 21% in assay [4] (setting [7]); 59% in assay [4] (setting [8]); 7.7% in assay [4] (at 50.0 µM). Moreover, the growth inhibition was 15% in assay [5] (setting [7]); 62% in assay [5] (setting [8]); 18.9% in assay [5] (at 50.0 µM); 15% in assay [6] (setting [7]); 67% in assay [6] (setting [8]); 37.5% in assay [6] (at 50.0 µM).

As for `CC(=O)Oc1ccccc1C(=O)/C=C/c1ccccc1`, the growth inhibition in assay [1] (setting [7]) was 3%; in assay [1] (setting [8]), 82% (active); in assay [1] (at 50.0 µM) it was -11.2%; in assay [2] (setting [7]) it was 7%; in assay [2] (setting [8]), 89% (active); in assay [2] (at 50.0 µM), 17.4%. Further, the growth inhibition in assay [3] (setting [7]) is 4%; in assay [3] (setting [8]) it was 93% (active); in assay [3] (at 50.0 µM), 11.6%; in assay [4] (setting [7]), 0%; in assay [4] (setting [8]), 40%; in assay [4] (at 50.0 µM), -17.3%. Besides, the growth inhibition is -1% in assay [5] (setting [7]); 90% (active) in assay [5] (setting [8]); 61% in assay [5] (at 50.0 µM); -1% in assay [6] (setting [7]); 98% (active) in assay [6] (setting [8]); 9.75% in assay [6] (at 50.0 µM).

For the compound `CN(C)c1ccc(/C=C/c2nc3ccccc3[nH]2)cc1`, the growth inhibition in assay [1] (setting [7]) is -2%; in assay [1] (setting [8]) it was 89% (active); in assay [1] (at 50.0 µM), 54%; in assay [2] (setting [7]), -9%; in assay [2] (setting [8]) it was 77% (active); in assay [2] (at 50.0 µM) it was 56.8%. Besides, the growth inhibition in assay [3] (setting [7]) was -3%; in assay [3] (setting [8]), 89% (active); in assay [3] (at 50.0 µM), 37.1%; in assay [4] (setting [7]) it was -7%; in assay [4] (setting [8]) it was 67%; in assay [4] (at 50.0 µM), 16.7%. Moreover, the growth inhibition is -10% in assay [5] (setting [7]); 54% in assay [5] (setting [8]); 14.6% in assay [5] (at 50.0 µM); -13% in assay [6] (setting [7]); 97% (active) in assay [6] (setting [8]); 80% (active) in assay [6] (at 50.0 µM).

Turning to `CC(NC(=O)OC(C)(C)C)C(=O)NC(Cc1ccccc1)C(=O)NCC(=O)Oc1c(Cl)c(Cl)c(Cl)c(Cl)c1Cl` (configuration not stated), the growth inhibition was 30% in assay [1] (setting [7]); 66% in assay [1] (setting [8]); 65.4% in assay [1] (at 50.0 µM); 27% in assay [2] (setting [7]); 45% in assay [2] (setting [8]); 71.5% (active) in assay [2] (at 50.0 µM). Moreover, the growth inhibition was 41% in assay [3] (setting [7]); 72% (active) in assay [3] (setting [8]); 77% (active) in assay [3] (at 50.0 µM); 27% in assay [4] (setting [7]); 55% in assay [4] (setting [8]); 46.5% in assay [4] (at 50.0 µM). Further, the growth inhibition in assay [5] (setting [7]) was 35%; in assay [5] (setting [8]), 61%; in assay [5] (at 50.0 µM) it was 56.5%; in assay [6] (setting [7]), 68%; in assay [6] (setting [8]), 79% (active); in assay [6] (at 50.0 µM), 73.4% (active).

As for `O=C(c1ccccc1)C(c1ccccc1)C1(O)C(=O)Nc2c(Cl)cc(Cl)cc21` (configuration not stated), the growth inhibition in assay [1] (setting [7]) is 13%; in assay [1] (setting [8]), 13%; in assay [1] (at 50.0 µM), 92.8% (active); in assay [2] (setting [7]), -6%; in assay [2] (setting [8]), -6%; in assay [2] (at 50.0 µM), 93.3% (active). The growth inhibition was -18% in assay [3] (setting [7]); -18% in assay [3] (setting [8]); 92% (active) in assay [3] (at 50.0 µM); -6% in assay [4] (setting [7]); -6% in assay [4] (setting [8]); 87% (active) in assay [4] (at 50.0 µM). Also, the growth inhibition in assay [5] (setting [7]) was -5%; in assay [5] (setting [8]), -5%; in assay [5] (at 50.0 µM) it was 93.2% (active); in assay [6] (setting [7]), 0%; in assay [6] (setting [8]) it was 0%; in assay [6] (at 50.0 µM), 92.2% (active).

On to `C=CC[C@]1(C(C)Cc2ccc(OC)c(OC)c2)C[C@@H](OC)C=CC1=O` (some centres not stated), for which the growth inhibition in assay [1] (setting [7]) is -7%; in assay [1] (setting [8]), 89% (active); in assay [1] (at 50.0 µM), 88% (active); in assay [2] (setting [7]), 8%; in assay [2] (setting [8]), 89% (active); in assay [2] (at 50.0 µM), 93% (active). Also, the growth inhibition in assay [3] (setting [7]) was 0%; in assay [3] (setting [8]) it was 85% (active); in assay [3] (at 50.0 µM) it was 88.8% (active); in assay [4] (setting [7]), 13%; in assay [4] (setting [8]), 86% (active); in assay [4] (at 50.0 µM), 88.5% (active). Further, the growth inhibition in assay [5] (setting [7]) is 7%; in assay [5] (setting [8]) it was 92% (active); in assay [5] (at 50.0 µM), 89.5% (active); in assay [6] (setting [7]), -1%; in assay [6] (setting [8]), 92% (active); in assay [6] (at 50.0 µM), 96% (active).

`O=C1CC(O)CC(=O)C1=C(O)CCCCCCCCCCc1ccccc1` (configuration not stated): the growth inhibition is 25% in assay [1] (setting [7]); 41% in assay [1] (setting [8]); 66.4% in assay [1] (at 50.0 µM); 25% in assay [2] (setting [7]); 39% in assay [2] (setting [8]); 85.3% (active) in assay [2] (at 50.0 µM). In addition, the growth inhibition in assay [3] (setting [7]) is 36%; in assay [3] (setting [8]) it was 57%; in assay [3] (at 50.0 µM), 74.2% (active); in assay [4] (setting [7]), 24%; in assay [4] (setting [8]) it was 33%; in assay [4] (at 50.0 µM) it was 81.5% (active). Further, the growth inhibition is 30% in assay [5] (setting [7]); 54% in assay [5] (setting [8]); 85.7% (active) in assay [5] (at 50.0 µM); 40% in assay [6] (setting [7]); 62% in assay [6] (setting [8]); 65.8% in assay [6] (at 50.0 µM).

Regarding `Nc1ccc2nc3ccccc3nc2c1`, the growth inhibition in assay [1] (setting [7]) is -11%; in assay [1] (setting [8]) it was 95% (active); in assay [1] (at 50.0 µM), 97% (active); in assay [2] (setting [7]), -11%; in assay [2] (setting [8]), 60%; in assay [2] (at 50.0 µM) it was 81% (active). The growth inhibition in assay [3] (setting [7]) was -22%; in assay [3] (setting [8]), 77% (active); in assay [3] (at 50.0 µM) it was 64.8%; in assay [4] (setting [7]), -10%; in assay [4] (setting [8]), 44%; in assay [4] (at 50.0 µM), 74% (active). For the same compound, the growth inhibition in assay [5] (setting [7]) is -4%; in assay [5] (setting [8]), 78% (active); in assay [5] (at 50.0 µM), 75.8% (active); in assay [6] (setting [7]), 4%; in assay [6] (setting [8]), 90% (active); in assay [6] (at 50.0 µM) it was 88.4% (active).

As for `CC(/C=C/NNC1=NC(c2ccccc2)C(c2ccccc2)=NN1)Sc1ccccc1N` (configuration not stated), the growth inhibition in assay [1] (setting [7]) was 43%; in assay [1] (setting [8]), 43%; in assay [1] (at 50.0 µM), 92.8% (active); in assay [2] (setting [7]) it was 22%; in assay [2] (setting [8]) it was 22%; in assay [2] (at 50.0 µM) it was 93.2% (active). Further, the growth inhibition in assay [3] (setting [7]) is 31%; in assay [3] (setting [8]), 31%; in assay [3] (at 50.0 µM) it was 90.7% (active); in assay [4] (setting [7]), 18%; in assay [4] (setting [8]), 18%; in assay [4] (at 50.0 µM), 90.8% (active). Besides, the growth inhibition in assay [5] (setting [7]) is 25%; in assay [5] (setting [8]), 25%; in assay [5] (at 50.0 µM), 92.9% (active); in assay [6] (setting [7]), 17%; in assay [6] (setting [8]) it was 17%; in assay [6] (at 50.0 µM) it was 91.3% (active).
